# Reference: PubChem BioAssay
# Activity calls are given as the source filed them.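 Rule for the calls, unless noted: active = compound raising the membrane signal above positive-control mean plus 3 SD in both repeats, and a primary screen hit; inactive = the rest.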
# Biological target: Short transient receptor potential channel 6 (Mus musculus) (UniProt Q61143)
# Assay: positive modulators of mouse TRPC6 channel – HEK293 cells, membrane potential dye, duplicate, selectivity assay for TRPC4 potentiator project, confirmation (AID 434952)
# Conditions: HEK293 TRPC6, membrane potential dye fluorescence, at 10 µM, maximal acetylcholine added after compound; hits give high values
# Chain of Short transient receptor potential channel 6 (Mus musculus) (Q61143 whole entry, looked up): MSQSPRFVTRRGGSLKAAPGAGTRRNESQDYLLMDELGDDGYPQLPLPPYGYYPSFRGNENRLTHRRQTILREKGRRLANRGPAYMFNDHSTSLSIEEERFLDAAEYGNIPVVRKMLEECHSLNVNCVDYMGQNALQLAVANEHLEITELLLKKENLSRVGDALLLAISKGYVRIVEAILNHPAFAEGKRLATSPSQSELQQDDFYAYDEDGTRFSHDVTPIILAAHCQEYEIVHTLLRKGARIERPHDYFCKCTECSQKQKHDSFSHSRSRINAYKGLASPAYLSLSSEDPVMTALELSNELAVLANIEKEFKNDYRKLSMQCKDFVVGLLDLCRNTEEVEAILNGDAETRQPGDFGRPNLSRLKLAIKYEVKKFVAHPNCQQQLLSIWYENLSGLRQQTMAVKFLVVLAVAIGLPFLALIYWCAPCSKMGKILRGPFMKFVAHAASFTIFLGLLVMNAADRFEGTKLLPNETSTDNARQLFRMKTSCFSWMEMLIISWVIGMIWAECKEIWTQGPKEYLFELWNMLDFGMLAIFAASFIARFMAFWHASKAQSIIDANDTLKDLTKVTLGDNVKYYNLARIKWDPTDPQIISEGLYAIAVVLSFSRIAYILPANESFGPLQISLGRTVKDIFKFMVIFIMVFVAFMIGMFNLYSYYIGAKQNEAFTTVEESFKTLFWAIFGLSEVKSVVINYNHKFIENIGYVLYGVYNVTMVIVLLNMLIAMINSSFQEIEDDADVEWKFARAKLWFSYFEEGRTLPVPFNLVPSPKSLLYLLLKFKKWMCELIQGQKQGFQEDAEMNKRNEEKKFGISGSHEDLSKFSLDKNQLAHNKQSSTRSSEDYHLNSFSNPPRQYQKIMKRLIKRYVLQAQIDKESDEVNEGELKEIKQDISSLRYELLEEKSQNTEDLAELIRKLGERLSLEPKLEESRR
row,SMILES,outcome
1,CC1CCCCN1S(=O)(=O)c1ccc(C(=O)N(CCCN(C)C)c2nc3ccc(Br)cc3s2)cc1 (stereo not given),inactive
2,CC(C)(C)C(=O)NC(=S)NNC(=O)c1ccc(-c2ccccc2)cc1,inactive
3,CCCOc1ccc(C(=O)NNC(=S)NC(=O)c2ccccc2)cc1,inactive
4,OCCN1CCN(Cc2cc(Br)cc(Br)c2O)CC1,inactive
5,c1ccc(Nc2nc(Nc3ccccc3)nc(N3CCNCC3)n2)cc1,inactive
6,O=c1c2cc(Br)ccc2nc(-c2cccc(C(F)(F)F)c2)n1O,inactive
7,COc1cc(OC)cc(C(=O)NC(=S)NNC(=O)[C@H]2C[C@@H]2c2ccccc2)c1,inactive
8,c1ccc2c(c1)CCN(c1ncnc3c1[nH]c1ccccc13)C2,inactive
9,O=C(CCc1ccccc1)NNC(=S)NC(=O)c1ccc(Cl)cc1,inactive
10,Cc1cccc(C(=O)NNC(=S)NC(=O)c2cccs2)c1,inactive
11,CN(C)CCCN(C(=O)c1ccc(S(=O)(=O)N2CCCCCC2)cc1)c1nc2ccc(F)cc2s1,inactive
12,CC[C@@H](C(=O)[C@@H](C)[C@@H](O)[C@H](C)CCc1ccc(C)c(O)c1C(=O)O)[C@H]1O[C@](CC)([C@H]2CC[C@](O)(CC)[C@H](C)O2)C[C@@H]1C,inactive
13,Cc1occc1C(=O)NNC(=S)NC(=O)COc1ccc(Cl)cc1Cl,inactive
14,COc1cc(OC)cc(C(=O)N[C@H](C(=O)OCC(=O)NC(C)c2ccccc2)C(C)C)c1 (stereo not given in full),inactive
15,O=C(NC(=S)NNC(=O)[C@H]1C[C@@H]1c1ccccc1)c1cccc(F)c1,inactive
16,CCOc1ccccc1OCC(=O)Nc1cc(S(=O)(=O)N2CCCCC2)ccc1N1CCN(CC)CC1,inactive
17,Cc1onc(-c2c(F)cccc2Cl)c1C(=O)N1CCN(c2ncc(Br)cn2)CC1,inactive
18,CCOC(=O)C1=NN(C(=O)c2ccc(C)cc2)C(O)(c2ccc(Cl)cc2)C1 (stereo not given),inactive
19,COc1ccc(/C=C/CN2CCCC(C(=O)c3ccc(OC)c(F)c3)C2)cc1 (stereo not given),inactive
20,NCCSc1c(-c2ccc(Cl)cc2)[nH]c2ccccc12,inactive

row,SMILES,outcome
1,COc1ccc(C(CNC(=O)c2cccc(NS(=O)(=O)c3ccc(C)c(F)c3)c2)N(C)C)cc1 (stereo not given),inactive
2,CCCOc1ccc(C(=O)NNC(=S)NC(=O)c2cccs2)cc1,inactive
3,CCOC(=O)C1CCCN(C(c2ccccn2)c2c(C)[nH]c3ccccc23)C1 (stereo not given),inactive
4,Cc1ccc(NS(=O)(=O)c2ccc(C(=O)N3CC(C)CC(C)C3)cc2)cc1 (stereo not given),inactive
5,COC(=O)C1=NN(C(=O)c2cccc(Br)c2)C(O)(c2ccc(Cl)cc2)C1 (stereo not given),inactive
6,Cc1cc(C)c(CN2CCN(Cc3ccc(C)o3)C(CCO)C2)c(-n2cccn2)c1 (stereo not given),inactive
7,CCOc1ccc2ncc(C(=O)c3ccc(OC)cc3)c(N3CCN(CC)CC3)c2c1,inactive
8,CC(C)(C)c1cc(CCC(=O)NNC(=S)NC(=O)c2ccccc2)cc(C(C)(C)C)c1O,inactive
9,COc1ccccc1C(=O)NNC(=S)NC(=O)c1sc2ccccc2c1Cl,inactive
10,O=C1CC(O)(C(F)(F)F)Oc2c1ccc1ccccc21 (stereo not given),inactive
11,CCCc1ccc(OCC(=O)NNC(=S)NC(=O)c2ccco2)cc1,inactive
12,Cc1ccccc1OCC(=O)NNC(=S)NC(=O)c1ccco1,inactive
13,CCCOc1ccc(C(=O)NC(=S)NNC(=O)c2c(-c3ccccc3)noc2C)cc1,inactive
14,Cc1cc(OCCCn2ccnc2)cc(C)c1Cl,inactive
15,CCN1CCN(c2c(S(=O)(=O)c3ccc(C)c(C)c3)cnc3ccc(F)cc23)CC1,inactive
16,Cc1cccc(C(=O)NC(=S)NNC(=O)c2cccs2)c1,inactive
17,Cc1ccc(C)c(-n2cc(CNCCc3cnccn3)c(-c3ccccc3)n2)c1,inactive
18,Cc1ccc2c(C)c(C(=O)N(Cc3cccs3)C3CCS(=O)(=O)C3)oc2c1 (stereo not given),inactive
19,CC(C)(C)c1ccc(C(=O)NC(=S)NNC(=O)c2cccs2)cc1,inactive
20,CCCCN(CC)CCCNC(=O)Cn1nc(Cc2ccncc2)c2ccccc2c1=O,inactive

# Biological target: Short transient receptor potential channel 4 (Mus musculus) (UniProt Q9QUQ5)
# Assay: calcium flux activators in TRPC4/5HT1a cells, counter-screen for TRPC4 activator project, cell-based, second counter screen, HEK293 TRPC4/5HT1a, Fluo-4 (AID 434977;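 active = calcium signal rise above buffer-control mean plus 5 SD in both duplicates, and also a hit in the primary screen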;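 for activation: plate controls were assay buffer for no effect and maximal serotonin response for full effect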)
# Conditions: Fluo-4 calcium flux, at 10 µM; hits give high values
SMILES,activation,outcome
CC1CCCCN1S(=O)(=O)c1ccc(C(=O)N(CCCN(C)C)c2nc3ccc(Br)cc3s2)cc1 (stereo not given),21% (active),–
CC(C)(C)C(=O)NC(=S)NNC(=O)c1ccc(-c2ccccc2)cc1,147% (active),–
CCCOc1ccc(C(=O)NNC(=S)NC(=O)c2ccccc2)cc1,122% (active),–
OCCN1CCN(Cc2cc(Br)cc(Br)c2O)CC1,85.4% (active),–
c1ccc(Nc2nc(Nc3ccccc3)nc(N3CCNCC3)n2)cc1,56.1% (active),–
O=c1c2cc(Br)ccc2nc(-c2cccc(C(F)(F)F)c2)n1O,111% (active),–
COc1cc(OC)cc(C(=O)NC(=S)NNC(=O)[C@H]2C[C@@H]2c2ccccc2)c1,99% (active),–
c1ccc2c(c1)CCN(c1ncnc3c1[nH]c1ccccc13)C2,–,inactive
O=C(CCc1ccccc1)NNC(=S)NC(=O)c1ccc(Cl)cc1,66.8% (active),–
Cc1cccc(C(=O)NNC(=S)NC(=O)c2cccs2)c1,124% (active),–
CN(C)CCCN(C(=O)c1ccc(S(=O)(=O)N2CCCCCC2)cc1)c1nc2ccc(F)cc2s1,44.3% (active),–
CC[C@@H](C(=O)[C@@H](C)[C@@H](O)[C@H](C)CCc1ccc(C)c(O)c1C(=O)O)[C@H]1O[C@](CC)([C@H]2CC[C@](O)(CC)[C@H](C)O2)C[C@@H]1C,177% (active),–
Cc1occc1C(=O)NNC(=S)NC(=O)COc1ccc(Cl)cc1Cl,58.4% (active),–
COc1cc(OC)cc(C(=O)N[C@H](C(=O)OCC(=O)NC(C)c2ccccc2)C(C)C)c1 (stereo not given in full),85.2% (active),–
O=C(NC(=S)NNC(=O)[C@H]1C[C@@H]1c1ccccc1)c1cccc(F)c1,140% (active),–
CCOc1ccccc1OCC(=O)Nc1cc(S(=O)(=O)N2CCCCC2)ccc1N1CCN(CC)CC1,45% (active),–
Cc1onc(-c2c(F)cccc2Cl)c1C(=O)N1CCN(c2ncc(Br)cn2)CC1,37.9% (active),–
CCOC(=O)C1=NN(C(=O)c2ccc(C)cc2)C(O)(c2ccc(Cl)cc2)C1 (stereo not given),66.4% (active),–
COc1ccc(/C=C/CN2CCCC(C(=O)c3ccc(OC)c(F)c3)C2)cc1 (stereo not given),–,inactive
NCCSc1c(-c2ccc(Cl)cc2)[nH]c2ccccc12,8.63% (active),–

SMILES,activation,outcome
COc1ccc(C(CNC(=O)c2cccc(NS(=O)(=O)c3ccc(C)c(F)c3)c2)N(C)C)cc1 (stereo not given),–,inactive
CCCOc1ccc(C(=O)NNC(=S)NC(=O)c2cccs2)cc1,71.2% (active),–
CCOC(=O)C1CCCN(C(c2ccccn2)c2c(C)[nH]c3ccccc23)C1 (stereo not given),34% (active),–
Cc1ccc(NS(=O)(=O)c2ccc(C(=O)N3CC(C)CC(C)C3)cc2)cc1 (stereo not given),43.8% (active),–
COC(=O)C1=NN(C(=O)c2cccc(Br)c2)C(O)(c2ccc(Cl)cc2)C1 (stereo not given),98.1% (active),–
Cc1cc(C)c(CN2CCN(Cc3ccc(C)o3)C(CCO)C2)c(-n2cccn2)c1 (stereo not given),–,inactive
CCOc1ccc2ncc(C(=O)c3ccc(OC)cc3)c(N3CCN(CC)CC3)c2c1,–,inactive
CC(C)(C)c1cc(CCC(=O)NNC(=S)NC(=O)c2ccccc2)cc(C(C)(C)C)c1O,92% (active),–
COc1ccccc1C(=O)NNC(=S)NC(=O)c1sc2ccccc2c1Cl,14.7% (active),–
O=C1CC(O)(C(F)(F)F)Oc2c1ccc1ccccc21 (stereo not given),119% (active),–
CCCc1ccc(OCC(=O)NNC(=S)NC(=O)c2ccco2)cc1,46.5% (active),–
Cc1ccccc1OCC(=O)NNC(=S)NC(=O)c1ccco1,42.5% (active),–
CCCOc1ccc(C(=O)NC(=S)NNC(=O)c2c(-c3ccccc3)noc2C)cc1,92.6% (active),–
Cc1cc(OCCCn2ccnc2)cc(C)c1Cl,15.8% (active),–
CCN1CCN(c2c(S(=O)(=O)c3ccc(C)c(C)c3)cnc3ccc(F)cc23)CC1,–,inactive
Cc1cccc(C(=O)NC(=S)NNC(=O)c2cccs2)c1,125% (active),–
Cc1ccc(C)c(-n2cc(CNCCc3cnccn3)c(-c3ccccc3)n2)c1,–,inactive
Cc1ccc2c(C)c(C(=O)N(Cc3cccs3)C3CCS(=O)(=O)C3)oc2c1 (stereo not given),–,inactive
CC(C)(C)c1ccc(C(=O)NC(=S)NNC(=O)c2cccs2)cc1,199% (active),–
CCCCN(CC)CCCNC(=O)Cn1nc(Cc2ccncc2)c2ccccc2c1=O,53.7% (active),–
